This is a sample that favours compounds with a hit; in the whole collection about 0.59% have one here.
IL2 activator: IL-2 activation; IL-2 activation reporter assay, cell-based qHTS; stimulated with anti-CD3/CD4/CD28 beads; in transgenic mouse T cells; activation, % (series mostly up to about 46 µM); 360,000 compounds, 0.065% hits; in the data active means activation above about 50%; inconclusive means mostly about 30% to 49%; further: 0% is about no effect
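Using fluorescent plate cytometry, EGFP and DsRed are detected in transgenic mouse T cells stimulated 18 h at 37 degrees C with antibody-coated beads after 60 min compound pretreatment.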
PKM2 act: PKM2 (human) enzyme activation; Potency, µM (highest dose often 57.5 µM), for inactives: at the top dose activation, hits mostly activators; purified PKM2, Kinase-Glo ATP luminescence, activation; response scale: 0% is enzyme alone, no compound; P14618; AID 1631; 260,000 compounds, 0.34% hits; active means well fitted activation curve with a large enough effect; inconclusive means small, poorly fitted or top-dose-only effect; inactive means no such curve, though single readings can be large or run the other way; further: potency means the concentration at half of the fitted maximal effect; on the % scale 0 is the no-effect control and ±100 the full control effect; nearly all actives have a fitted effect of over 55% in size
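Kinase-Glo luminescence reports ATP generated from ADP (0.1 mM) and PEP (0.5 mM) by purified hPK-M2 after 1 h at room temperature, pH 7.2 imidazole buffer; intermediate enzyme activity allows detecting inhibitors and activators.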
Rango release inh: inhibitors of RanGTP-induced Rango-importin beta complex dissociation. O95149+P62826. Biochemical FRET Rango-importin beta, RanGTP-induced dissociation. Potency, µM (doses to about 46.1 µM), for the others: at the highest dose activity change, negative = inhibition. 340,000 compounds, 0.071% hits; further: potency means the concentration at half of the fitted maximal effect; % of control where 0% means no effect; nearly all actives have a fitted effect of over 45% in size
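Quantitative HTS using a FRET biosensor: 0.1 uM Rango, 0.25 uM importin beta, 0.6 uM Ran, 2 mM GTP, 0.2 uM RCC1 final, PBS with DTT, Tween-20 and BSA. Post-read taken 45 min after Ran addition.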
Rango-impB inh: inhibitors of Rango-importin beta complex formation; Q14974; Rango CFP/YFP FRET sensor + importin beta, 45 min; Potency, µM (highest dose often 92.2 µM), without a hit: at the highest dose inhibition of complex formation; 340,000 compounds, 0.031% hits;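 further: potency means the concentration at half of the fitted maximal effect; 0% = DMSO wells and 100% = buffer wells lacking importin beta; nearly all actives have a fitted effect of over 15% in size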
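FRET biosensor Rango (snurportin 1 IBB between N-terminal EYFP and C-terminal Cerulean), 50 nM in PBS/1 mM DTT/0.02% Tween-20/0.1% BSA, preincubated 5 min RT with compound; 0.125 microM importin beta added, 45 min RT, CFP/YFP FRET ratio read.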
AT treatment: potential ataxia-telangiectasia treatment | F2112 A-T fibroblasts, KAP-1 phosphorylation AlphaLISA; neocarzinostatin DNA damage 30 min before lysis | Potency, µM (top dose mostly 57.5 µM), for inactives: top-dose activation, hits mostly activators | 320,000 compounds, 0.19% hits | AID 485349; active means well fitted activation curve with a large enough effect; inconclusive means small, poorly fitted or top-dose-only effect; inactive means no such curve, though single readings can be large or run the other way; further: potency means the concentration at half of the fitted maximal effect; % of control where 0% means no effect; nearly all actives have a fitted effect of over 45% in size
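hTERT-immortalized A-T patient fibroblasts (F2112), 500 cells/well in OPTI-MEM, 1% FBS, got compounds for 60 min, then NCS for 30 min at 37C. Lysates were then assayed for phospho-KAP-1 by AlphaLISA (anti-pKAP1 donor, anti-KAP1 acceptor beads), 6 hr at 25C.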
Numbers without * were called inactive; [ ] = another dose, or the depositor's remark. Unless noted, the call rests on the fitted dose curve.

For O=C(COC(=O)COc1ccccc1F)Nc1ccc2c(c1)OCO2 the results were IL2 activator 0.6, Rango release inh -4.6%, Rango-impB inh -3.0% and AT treatment 15.0%.
For O=C1NC(Cc2ccc(O)cc2)c2nc3ccc(F)cc3c(=O)n2-c2cc3ccccc3cc21 (stereo unspecified) the results were IL2 activator -1.9.
For Fc1ccc(/C=N/NC2=Nc3cccc4cccc2c34)cc1 the results were IL2 activator 119.0*, PKM2 act -2.9%, Rango release inh inconclusive, Rango-impB inh inconclusive and AT treatment -10.1%.
`O=C1CC(Cc2ccccc2)C(=O)N1Cc1ccco1` (stereo unspecified) gave IL2 activator -0.5, PKM2 act 28.2µM*, Rango release inh -20.9%, Rango-impB inh -2.5% and AT treatment 1.3%.
Screening O=C(COc1ccccc1)Nc1ccc(Cl)cc1Cl returned PKM2 act -5.9% and AT treatment 10.1%.
Screening COc1ccc(C)cc1NC(=O)n1ncc2cc(Cl)ccc21 returned IL2 activator 4.4, Rango release inh 13.0%, Rango-impB inh -0.3% and AT treatment 11.7%.
Screening O=C(NCc1ccco1)c1cccc(-c2cncc3nccn23)c1 returned IL2 activator -0.3.
For Cc1cccc(C)c1NC(=O)C1c2ccccc2OCC(=O)N1Cc1ccco1 (stereo unspecified) the results were IL2 activator 1.2.
CC(=O)Nc1ccc(S(=O)(=O)N2CCN=C2SCc2cccnc2)cc1 was read as IL2 activator 6.6, PKM2 act 15.8µM*, Rango release inh 7.3%, Rango-impB inh -0.7% and AT treatment -2.4%.
`O=S(=O)([N-]c1nc2ccccc2nc1-n1cc[n+](Cc2ccccc2)c1)c1ccc(Cl)cc1` gave IL2 activator -4.8, PKM2 act 3.8%, Rango release inh inconclusive, Rango-impB inh inconclusive and AT treatment 20µM*.
Cc1ccc(/C(N)=N/OC(=O)Cc2cccc3ccccc23)cc1 was read as IL2 activator -1.9, PKM2 act 25.1µM*, Rango release inh 11.1%, Rango-impB inh 1.8% and AT treatment 23.5%.
Screening Cc1ccc(-c2cc(C(=O)N3CCN(c4ccc(F)cc4)CC3)c3ccccc3n2)o1 returned IL2 activator 5.3, PKM2 act inconclusive, Rango release inh 6.3%, Rango-impB inh 0.1% and AT treatment 2.1%.
Cc1c(CCC(=O)O)c(=O)oc2cc3occ(-c4ccc(Br)cc4)c3cc12 was read as IL2 activator 0.5, Rango release inh -8.0%, Rango-impB inh -2.2% and AT treatment 15.3%.
Screening CC(=O)c1cccc(-c2ccc3c(=O)[nH]c(Nc4ccccc4)cc3c2)c1 returned IL2 activator 0.8, Rango release inh 11.6µM*[inhibitor] and Rango-impB inh inconclusive.
`CC(C)(C)NC(=O)C(c1ccncc1)N(Cc1ccc(F)cc1)C(=O)c1ccc(-c2ccccc2)[nH]1` (stereo unspecified) gave IL2 activator 1.5, PKM2 act 28.2µM*, Rango release inh 38.6%, Rango-impB inh -5.5% and AT treatment 9.2%.
For Cc1ccc(-c2cc(C(=O)N3CCN(c4ncccn4)CC3)c3cc(Br)ccc3n2)o1 the results were IL2 activator -4.8, PKM2 act 8.91µM*, Rango release inh -10.5%, Rango-impB inh inconclusive and AT treatment 5.7%.
O=C(Nc1ccc(S(=O)(=O)Nc2ncccn2)cc1)c1ccc(F)c(S(=O)(=O)N2CCOCC2)c1 was read as IL2 activator -1.8, PKM2 act 1.3%, Rango release inh 32.1%, Rango-impB inh -0.2% and AT treatment 28.2µM*.
Screening CC[C@@H]1CC=C[C@H]2[C@H]1C(=O)N(Cc1ccccc1)[C@H]2c1cc(C)ccc1F returned PKM2 act -5.3% and AT treatment 22.6%.
`COc1ccc(C2=NOC(C(=O)Nc3cc(C)on3)C2)cc1OC` (stereo unspecified) gave IL2 activator -0.1, PKM2 act 3.55µM*, Rango release inh 10.9%, Rango-impB inh -1.8% and AT treatment 7.6%.
Screening COc1ccc(NC(=O)CC2Nc3ccccc3NC2=O)c([N+](=O)[O-])c1 (stereo unspecified) returned IL2 activator -1.4, PKM2 act -3.2%, Rango release inh -9.2%, Rango-impB inh -0.7% and AT treatment 1.3%.
`CC(C)c1ccc(-c2cc(C(=O)N3CCOCC3)c3cc(Br)ccc3n2)cc1` gave IL2 activator -0.1, PKM2 act -0.6%, Rango release inh 6.4%, Rango-impB inh 1.6% and AT treatment 4.47µM*.
`CC(C)Oc1ccc2ccccc2c1CNC[C@H]1O[C@@H](n2ccc(N)nc2=O)[C@H](O)[C@@H]1O` gave IL2 activator 0.7.
`NC(N)=NS(=O)(=O)c1ccc(NC(=S)NC(=O)c2sc3ccccc3c2Cl)cc1` gave IL2 activator 2.1, PKM2 act 4.7%, Rango release inh 20.6µM*, Rango-impB inh inconclusive and AT treatment 0.3%.
Screening CCc1sc(C(C2C(=O)CC(C)(C)CC2=O)C2C(=O)CC(C)(C)CC2=O)cc1[N+](=O)[O-] returned IL2 activator -2.7, PKM2 act 22.4µM*, Rango release inh 23.3%, Rango-impB inh 2.5% and AT treatment -0.7%.
Screening CCN(C[C@H]1N[C@@](Cc2ccccc2)(C(=O)OC)[C@H]2C(=O)N(C)C(=O)[C@@H]12)S(=O)(=O)c1ccc(C(C)(C)C)cc1 returned IL2 activator -0.6, Rango release inh 4.4%, Rango-impB inh -0.9% and AT treatment 6.4%.
Screening CC(=O)Nc1ccc(S(=O)(=O)N2CCN=C2SCc2ccc(C)cc2)cc1 returned IL2 activator -0.2, PKM2 act -1.5%, Rango release inh 5.9%, Rango-impB inh -0.4% and AT treatment 6.0%.
`COc1cc(C2=NOC(C(=O)Nc3cc(C)on3)C2)cc(OC)c1OC` (stereo unspecified) gave IL2 activator 0.3, PKM2 act 1.6%, Rango release inh -11.0%, Rango-impB inh 0.2% and AT treatment -19.2%.
Screening COc1ccccc1C(=O)N=c1sc2c(C)ccc(OC)c2n1C returned IL2 activator -3.5, PKM2 act -3.8%, Rango release inh -17.4%, Rango-impB inh inconclusive and AT treatment 15.8µM*.
Screening Cc1ccc(-n2c(SCC(=O)NCc3ccco3)nc3nc4c(cc3c2=O)COC(C)(C)C4)cc1 returned IL2 activator 0.7, PKM2 act 14.1µM*, Rango release inh -5.9%, Rango-impB inh -0.4% and AT treatment inconclusive.

Screening results from PubChem.
